# PubChem BioAssay (NCI)
# This is part of a sample that, as a whole, favours compounds with a hit. Of some 83,000 tested, about 20% had one in any assay.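 Plates (96-well) were seeded with cells, treated with compound at one concentration, and incubated for 48 hours before percent growth was determined.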 Values without a mark were called inactive. Calls of active or inactive are those of the source. How the source made its calls: active means growth percent below 10; inactive means the rest.
# Experiments:
# Test in all cases: NCI-60 one-dose screen, 48 h (100 = growth as untreated, 0 = no growth, -100 = all killed)
# NCI-H23 lung = conditions: 10 µM unless noted
# NCI-H226 lung = conditions: 10 µM unless noted
# NCI-H522 lung = conditions: 10 µM unless noted
# K-562 leukemia = conditions: 10 µM unless noted
# U251 CNS = conditions: 10 µM unless noted
# LOX IMVI melanoma = conditions: 10 µM unless noted
# SK-MEL-28 melanoma = conditions: 10 µM unless noted
# SK-MEL-2 melanoma = conditions: 10 µM unless noted
# EKVX NSCLC = conditions: 10 µM unless noted
# CCRF-CEM leukemia = conditions: 10 µM unless noted
# SR leukemia = conditions: 10 µM
# RPMI-8226 leukemia = conditions: 10 µM unless noted
# BT-549 breast = conditions: 10 µM
# HOP-62 NSCLC = conditions: 10 µM unless noted
# HOP-92 NSCLC = conditions: 10 µM unless noted
# MALME-3M melanoma = conditions: 10 µM unless noted
# OVCAR-4 ovarian = conditions: 10 µM unless noted
# NCI-H322M lung = conditions: 10 µM unless noted
# IGROV1 ovarian = conditions: 10 µM
SMILES,growth (NCI-H23 lung),growth (NCI-H226 lung) [%],growth (NCI-H522 lung),growth (K-562 leukemia),growth (U251 CNS),growth (LOX IMVI melanoma),growth (SK-MEL-28 melanoma),growth (SK-MEL-2 melanoma),growth (EKVX NSCLC),growth (CCRF-CEM leukemia),growth (SR leukemia),growth (RPMI-8226 leukemia),growth (BT-549 breast),growth (HOP-62 NSCLC),growth (HOP-92 NSCLC),growth (MALME-3M melanoma),growth (OVCAR-4 ovarian),growth (NCI-H322M lung),growth (IGROV1 ovarian)
CC1(CF)NC(=O)NC1=O (stereo not given),103%,119,122%,107%,115%,100%,111%,121%,104%,95.7%,115%,108%,104%,–,–,–,–,–,–
CCOP(=O)(OCC)Oc1ccc(Sc2ccc(OP(=O)(OCC)OCC)cc2)cc1,–,101,91.2%,102%,–,107%,111%,94%,–,86.3%,94.2%,–,96%,93.2%,79.7%,93.5%,116%,–,–
CC1([N+](=O)[O-])COP(=O)(Nc2ccc(F)cc2)OC1 (stereo not given),96.4%,101,89.4%,103%,–,84.2%,116%,98%,115%,96.3%,84.2%,–,–,–,–,110%,113%,–,–
COc1cc(NCCCCCN=C(N)N)c2ncccc2c1,4.89% (active),–,9.47% (active),16.1%,28.1%,66.4%,89.7%,43.3%,65.4%,39.8%,33.5%,58.2%,–,45.7%,66.7%,19.6%,-12.1% (active),61.4%,23.6%
NC(=O)C(Cl)Cl,108%,–,109%,100%,–,–,112%,–,–,-19.9% (active),–,105%,111%,–,–,96.6%,105%,94.4%,102%
O=C(CCc1ccco1)NC1CCN(CC2(c3ccc(Cl)cc3)CCC2)CC1,-22.6% (active),–,-22.2% (active),3.19% (active),7.34% (active),–,30.1%,-24.3% (active),–,–,–,–,12.4%,39.3%,-21.9% (active),-17.9% (active),–,34.7%,30.1%
CC(=O)O[C@H]1CCC2(C)C(=CCC3C2CCC2(C)/C(=N/OC(=O)c4ccc(N(CCCl)CCCl)cc4)CCC32)C1 (stereo not given in full),45.8%,101,27.6%,5% (active),-27.2% (active),5.24% (active),81.8%,99.2%,23.1%,–,–,26.6%,51.4%,–,76.1%,92.2%,–,–,11.6%
Cn1cnnc1[S-].[Au+].c1ccc([PH+](c2ccccc2)c2ccccc2)cc1,15.8%,–,-75% (active),1.84% (active),-43.1% (active),-48.6% (active),10.5%,0.754% (active),60.7%,1.22% (active),4.41% (active),-3.32% (active),–,25.1%,-58.1% (active),-38.1% (active),38.9%,89%,-1.4% (active)
C[C@]12C[C@H](O)[C@H]3[C@@H](CCC4=CC(=O)CC[C@@]43C)[C@@H]1CC[C@@H]2O,103%,–,–,104%,–,96%,–,–,94.8%,97.3%,97.4%,98.3%,104%,105%,95.5%,–,104%,110%,105%
CC[C@]12C=CCN3CC[C@@]4(c5ccc(OC)cc5N(C)[C@H]4[C@@](O)(C(=O)OC)[C@@H]1OC(=O)CCCN1CCN(CCCC(=O)O[C@@H]4[C@]5(CC)C=CCN6CC[C@@]7(c8ccc(OC)cc8N(C)[C@H]7[C@@]4(O)C(=O)OC)[C@@H]65)CC1)[C@@H]32,-80.6% (active),–,-79.9% (active),-62% (active),-83.7% (active),-89.1% (active),-91.6% (active),-75.7% (active),-88.4% (active),-56.7% (active),–,-55.2% (active),-88.3% (active),-82.5% (active),–,-90.7% (active),-47.4% (active),-88.5% (active),-76.6% (active)
CCC(C)(C)O,111%,102,–,–,108%,108%,108%,–,98%,6.63% (active),101%,106%,110%,–,95.3%,110%,–,–,117%
CCC[CH2][Sn]([CH2]CCC)([CH2]CCC)[O]C(=O)c1ccc(Cl)cc1Cl,-65.5% (active),–,-73.3% (active),-38.2% (active),-85.8% (active),-70.3% (active),–,-73.6% (active),-65% (active),–,3.12% (active),-29.7% (active),-96% (active),-82.2% (active),-84.6% (active),-76.8% (active),-67.7% (active),-86.5% (active),-68.5% (active)
CC(C)OC(=S)[S-].[Au+].c1ccc([PH+](c2ccccc2)c2ccccc2)cc1,42.4%,–,-63.6% (active),8.05% (active),11.2%,–,16.5%,33%,82.9%,10.9%,–,–,-3.75% (active),–,–,5.97% (active),38.9%,99.4%,2.28% (active)
COc1ccc(CN2CCN(Cc3ccccc3)CC2)c(O)c1,94.8%,–,71.9%,74.3%,95.1%,–,115%,89.9%,–,87.1%,73.5%,77.1%,–,93.4%,87.9%,98.4%,99.8%,92.3%,91.3%
CC[C@@]1(C2O[C@@H](C3O[C@@](O)(CC)[C@H](C)C[C@@H]3C)C[C@@H]2C)CC[C@H]([C@]2(C)CCC3(C[C@H](O)[C@@H](C)[C@@H]([C@H](C)[C@@H](OC)[C@H](C)C(=O)O)O3)O2)O1 (stereo not given in full),16.5%,–,–,–,–,–,–,–,26.1%,–,–,–,32.5%,–,–,–,29.7%,38.8%,36.9%
C/C(=N/OC(=O)N(C)C)c1ccc(Cl)cc1Cl,–,104,83.6%,106%,–,97.8%,110%,88.8%,–,94.1%,87.2%,103%,97%,98.2%,108%,97.6%,113%,–,104%
Cc1nnc([S-])s1.[Au+].c1ccc([PH+](c2ccccc2)c2ccccc2)cc1,12.2%,–,-75.3% (active),1.12% (active),-59.9% (active),-60.6% (active),–,-12.2% (active),56.4%,0.579% (active),7.04% (active),-1.82% (active),33.9%,28.2%,-76.6% (active),-61.6% (active),36.2%,84.2%,-25.4% (active)
n1nc(-c2nonc2-c2nn[nH]n2)n[nH]1,102%,–,101%,106%,101%,103%,106%,115%,96.3%,–,92.5%,–,103%,112%,104%,106%,102%,–,118%
O=C(O)C1(Br)CC12c1ccccc1-c1ccccc12 (stereo not given),97.1%,98.9,95.9%,86.6%,–,96.1%,114%,110%,116%,97.4%,88.9%,–,94.9%,–,100%,100%,107%,–,99.7%
NC(=O)OCC(CO)(c1ccccc1)c1ccccc1,–,96.2,98.8%,108%,–,–,–,110%,–,94.4%,96.5%,98.4%,107%,94.9%,–,84.6%,99.7%,–,–
O=C(O)CNC(=O)c1ccccc1,–,109,–,–,–,95.9%,107%,97.2%,–,–,–,92.2%,97.5%,–,92.4%,133%,105%,–,105%
C/C(=N/OC(=O)N(C)C)c1cc(Cl)ccc1Cl,–,99.4,83.5%,104%,–,–,113%,95.7%,–,–,–,97.9%,98.5%,95.6%,107%,95.9%,107%,–,–
